# This is a sample that favours compounds with a hit; in the whole collection about 12% have one here.
# Sfp PPTase inh: qHTS Assay for Inhibitors of Bacillus subtilis Sfp phosphopantetheinyl transferase (PPTase) | 4'-phosphopantetheinyl transferase ffp (Bacillus subtilis), Q9F4F7 | AID 1490, 2009 | Potency, µM, for inactives: largest response in the series, negative = inhibition, most hits filed as inhibitors | Biochemical Sfp PPTase activity, qHTS | 3.5% of 310,000 active;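 further: the enzyme is Sfp with the accession as filed and its product quenches rhodamine fluorescence; 0% = enzyme reaction without inhibitor and -100% = no enzyme wells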
#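 Buffer: 50 mM Hepes-Na pH 7.6, 10 mM MgCl2, 0.01% Nonidet P-40, 0.01% BSA. Enzyme 15 nM, pre-exposed to compound 15 min; substrates then added and fluorescence change tracked over 30 min.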
# BAZ2B block: qHTS Assay for Inhibitors of BAZ2B | Bromodomain adjacent to zinc finger domain protein 2B (Homo sapiens), Q9UIF8 | AlphaScreen BAZ2B-H3K14Ac peptide displacement | Potency, µM (highest dose often 114 µM), for the others: at the top dose activity change, negative = inhibition, actives largely listed as inhibitors | 4.4% of 360,000 active | AID 504333, 2011; further: on the % scale 0 is the no-effect control and ±100 the full control effect; nearly all actives have a fitted effect of over 60% in size
#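 BAZ2B 50 nM plus b-H3(5-23)K14Ac 50 nM, PBS pH 7.4/0.01% Tween-20, 30 min RT; compound added (max 110 uM), 30 min RT; streptavidin donor/Ni-chelate acceptor beads 10 ug/mL final, 20 min dark; AlphaScreen read.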
# G9a inh: qHTS Assay for Inhibitors of Histone Lysine Methyltransferase G9a. Potency, µM (highest dose often 102 µM), inactives show at the highest dose activity, negative = inhibition, usual class: inhibitors. AID 504332, 2011. G9a H3K9 monomethylation, AlphaScreen, 2 h. 8.8% of 350,000 active; further: on the % scale 0 is the no-effect control and ±100 the full control effect; nearly all actives have a fitted effect of over 75% in size
# Target sequence (Q96KQ7 913-1193 limits assumed): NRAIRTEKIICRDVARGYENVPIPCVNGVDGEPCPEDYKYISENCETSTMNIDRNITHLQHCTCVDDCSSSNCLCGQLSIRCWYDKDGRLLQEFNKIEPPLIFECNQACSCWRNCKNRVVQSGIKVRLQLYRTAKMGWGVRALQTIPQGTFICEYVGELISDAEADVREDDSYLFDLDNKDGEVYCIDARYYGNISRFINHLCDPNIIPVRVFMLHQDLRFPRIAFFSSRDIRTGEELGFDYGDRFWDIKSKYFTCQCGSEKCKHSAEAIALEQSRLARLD
#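 AlphaScreen detection with an anti-monomethyl H3K9 antibody quantified product after a 2 h room-temperature reaction containing 500 nM biotinylated H3K9 peptide, 20 µM SAM and 20 nM enzyme, which had been preincubated 15 min with compound.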
# L3MBTL1 inh: qHTS Assay for the Inhibitors of L3MBTL1 | Potency, µM (doses to about 57.1 µM), for the others: at the highest dose activity, negative = inhibition, most hits filed as inhibitors | AlphaScreen L3MBTL1–H3K9me1 peptide binding | AID 485360, 2010 | 0.66% of 230,000 active; further: on the % scale 0 is the no-effect control and ±100 the full control effect; nearly all actives have a fitted effect of over 60% in size
#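 First, the protein-peptide complex forms for 30 min at room temperature (L3MBTL1 50 nM, biotinylated H3K9me1 peptide 75 nM). Next, compounds are pin-transferred and incubated 30 min. Finally, AlphaScreen beads are added and read after 30 min.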
# JMJD2A Tudor inh: qHTS Assay for Inhibitors of JMJD2A-Tudor Domain. Lysine-specific demethylase 4A (Homo sapiens), O75164. AlphaScreen JMJD2A-Tudor / H3K4me3 peptide binding. Potency, µM (series often up to 114 µM), inactives show top-dose activity change, negative = inhibition, most hits filed as inhibitors. 4.4% of 390,000 active. AID 504339, 2011; further: on the % scale 0 is the no-effect control and ±100 the full control effect; nearly all actives have a fitted effect of over 50% in size
# HP1b chromo inh: HTS for Inhibitors of HP1-beta Chromodomain Interactions with Methylated Histone Tails; AlphaScreen HP1-beta / biotin-H3K9me3 peptide binding; AID 540317, 2011; 0.56% of 390,000 active; Chromobox protein homolog 1 (Homo sapiens), P83916; Potency, µM (doses to about 114 µM), without a hit: at the top dose activity change, negative = inhibition, most hits filed as inhibitors; further: nearly all actives have a fitted effect of over 70% in size
# Target sequence (P83916 whole entry, looked up): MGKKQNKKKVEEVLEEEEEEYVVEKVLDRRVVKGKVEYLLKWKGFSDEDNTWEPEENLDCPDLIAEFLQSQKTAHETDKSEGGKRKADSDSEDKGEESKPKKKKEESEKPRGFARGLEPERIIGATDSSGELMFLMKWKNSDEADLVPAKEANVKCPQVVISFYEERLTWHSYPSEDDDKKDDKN
#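 AlphaScreen: HP1-beta (50 nM) preformed 30 min with biotin-H3(1-18)K9me3 peptide (50 nM) in PBS pH 7.4, 0.01% Tween-20. Compound added for 30 min at RT, then streptavidin donor/nickel chelate acceptor beads (10 ug/mL) for 30 min.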
# An asterisk follows results filed as active; ? = inconclusive; / = no result shown; [ ] = another dose, or the depositor's remark. The call rests on the fitted dose curve; in most records, active means well fitted curve in the direction sought with a large enough effect; inconclusive means small, poorly fitted or top-dose-only effect, or another doubt; inactive means no such curve, though single readings can be large; an effect the other way counts as inactive or inconclusive. Potency means the concentration at half of the fitted maximal effect.
SMILES,Sfp PPTase inh,BAZ2B block,G9a inh,L3MBTL1 inh,JMJD2A Tudor inh,HP1b chromo inh
CCCCOC(=O)c1ccc(NC(=S)NC(=O)c2c(Cl)cnn2CC)cc1,44.7µM*,1.1%,43.0%[12.7 µM],-0.6%,2.6%,37.8%
CCOC(=O)c1c(NC(=S)Nc2ccc(Cl)cc2)sc2c1CCN(C)C2,?,?,?,-8.1%,?,-17.3%
CN1CCN(c2ccc(S(=O)(=O)N3CCCCC3)cc2NC(=O)Cc2c(F)cccc2Cl)CC1,/,-6.7%,44.7µM*,-9.1%,-24.0%,-6.4%
Cc1ccc(C(=O)/C=C/c2cc(Br)cc(Br)c2O)o1,?,?,35.5µM*,/,?,-18.7%
O=C(O)Cc1sc(-c2ccc(Cl)cc2)nc1-c1ccccc1,15.1%,0.5%,-47.2%[12.7 µM],-2.7%,25.1µM*,?
O=c1cnc2cnc(Oc3ccccc3)nc2n1C1CC1,-2.8%,/,2.5%[0.501 µM],/,/,/
CCN1CCN(C(=O)/C=C/c2ccc(C(C)C)cc2)CC1,/,/,/,/,-6.8%,2.1%
CSCCC(NC(=O)/C(=C/c1ccco1)NC(=O)c1ccco1)C(=O)O (centres undefined),/,/,/,/,39.8µM*,15.8%
CCOC(=O)c1c(-c2ccc(C)o2)csc1NC(=O)CN1CCCCC1,7.94µM*,?,39.8µM*,-24.0%,19.2%,20.7%
CC1(C)CCC(C)(C)c2cc(NC(=O)c3ccc(C(=O)O)cc3)ccc21,1.3%,/,-12.2%[12.7 µM],/,/,/
CCOC(=O)CN1CC23C=CC(O2)C(C(=O)Nc2cc(OC)ccc2OC)C3C1=O (centres undefined),13.7%,21.7%,0.6%[59 µM],1.9%,-4.3%,49.9%
O=C(/C=C/c1ccco1)NCC(=O)N/N=C/c1ccc([N+](=O)[O-])cc1,?,?,?,?,14.1µM*,?
CC(=O)OCCCNc1cc(Sc2nc3ccccc3s2)c2nonc2c1[N+](=O)[O-],2.51µM*,-26.9%,?,-1.8%,-26.4%,10.9%
CC(CCc1ccccc1)NC(=O)CN1CCSc2ccccc21 (centres undefined),?,?,31.6µM*,/,56.2µM*,79.4µM*
Cc1ccc(N(C)S(=O)(=O)c2ccc3[nH]cc(C(=O)O)c(=O)c3c2)cc1C,/,-18.6%,-11.8%[59 µM],/,-28.0%,14.8%
O=C(CSc1nnc(-c2ccccc2O)o1)N1CCCCC1,5.0%,-31.1%,10µM*,/,-2.1%,37.5%
COc1ccccc1N1CCN(C(=O)c2ccc(C(C)(C)C)cc2)CC1,-7.3%,-3.8%,12.0%[59 µM],-0.9%,3.16µM*,-25.1%
Oc1csc(Cc2nc(-c3ccc(Br)cc3)cs2)n1,-0.3%,-29.8%,?,-0.1%,-13.1%,43.1%
CCOC(=O)c1c(C)oc2nc(C)nc(NCCCN3CCN(c4cccc(C)c4)C(C)C3)c12 (centres undefined),/,?,?,/,-24.9%,-1.7%
O=C(NC(=S)N1CCN(c2ccc(F)cc2)CC1)c1cccs1,1.9%,?,50.1µM*,-26.7%,-32.4%,12.7%
CCOC(=O)N1CCC(N2C(=O)c3ccccc3C2Nc2ccc3c(c2)OCCO3)CC1 (centres undefined),21.5%,?,50.1µM*,/,?,-5.8%
COc1ccc(NCc2ccc([N+](=O)[O-])s2)c(OC)c1,-25.5%,31.6µM*,10µM*,?,39.8µM*,17.8µM*
O=C(O)c1nnsc1-c1csnn1,/,/,/,/,-16.7%,9.2%
CC1CCN(C(=O)CSc2nnc(Cc3cccn3C)n2CCc2ccccc2)CC1,6.1%,-35.9%,44.7µM*,3.5%,?,9.5%
COc1ccc(-n2cc(CNCCc3cnc[nH]3)c(-c3cccc(F)c3)n2)cc1,13.9%,50.1µM*,-45.7%,?,?,2.4%
SMILES,Sfp PPTase inh,BAZ2B block,G9a inh,L3MBTL1 inh,JMJD2A Tudor inh,HP1b chromo inh
Cn1cccc1C(=O)N1CCC2(CC1)CN(Cc1cc(C(F)(F)F)cc(C(F)(F)F)c1)C2,34.9%,/,-33.3%[12.7 µM],/,/,/
CCOC(=O)N1CCN(C(=O)c2ccc3c(c2)N(Cc2ccccc2F)C(=O)c2ccccc2S3(=O)=O)CC1,/,-7.8%,-5.8%[59 µM],/,-11.1%,13.1%
CCOC(=O)c1cnc(SC2CCc3ccccc3C2=O)nc1N (centres undefined),56.2µM*,-2.6%,35.5µM*,-1.8%,-19.8%[57.1 µM],-11.4%
O=C(COc1cccc2ccccc12)Nc1cc(Cl)ccc1C(=O)O,27.1%,-2.8%,76.3%,/,-21.8%,6.5%
O=C(CCCSc1nc2ccccc2[nH]1)NCc1ccc(Cl)cc1,14.8%,-2.5%,10µM*,12.8%,-17.3%,43.3%
CC(C)CN(C(=O)CCCc1nc2ccccc2c(=O)[nH]1)c1c(N)n(Cc2ccccc2)c(=O)[nH]c1=O,/,13.0%,39.8µM*,1.2%,-10.3%,17.2%
COc1cc(C2C(=O)N(C3CCCC3)CC(=O)N2Cc2ccco2)ccc1OC(C)C (centres undefined),-4.6%,-32.4%,79.4µM*,-2.9%,-16.5%,-5.7%
c1ccc(Cn2cnc3ccccc32)cc1,19.8%,4.1%,-3.9%[59 µM],0.0%,-9.3%,23.2%
O=C1/C(=C/c2ccco2)CCc2ccccc21,56.2µM*,39.8µM*,10µM*,?,-34.9%,?
Cc1cc(OCCOCCN2CCCC2)ccc1C(C)C,-10.3%,?,20µM*,-0.9%,5.01µM*,19.0%
C=CCN(C(=O)CCS(=O)(=O)c1cccc2nsnc12)c1ccccc1,-14.7%,-3.9%,44.7µM*,/,-23.0%,2.7%
O=C(CN1CCc2ccccc2C1)Nc1ccc(F)cc1,19.7%,1.9%,19.5%[59 µM],1.2%,6.0%,33.4%
CCCNC1=C(N(C(C)=O)c2cccc(F)c2)C(=O)c2ccccc2C1=O,18.9%,-42.8%,4.3%[59 µM],-18.7%,-25.0%,-15.4%
c1csc(C2Nc3cccc4cccc(c34)N2)c1,?,?,?,-4.5%,-29.8%,?
Cc1ccc(C)c(N(C)C(=O)CCNC(=O)Cn2cnc3ccccc3c2=O)c1,/,-0.3%,-5.0%[59 µM],/,-17.6%,13.4%
CC1Sc2ccc(C(=O)NCc3ccccn3)cc2NC1=O (centres undefined),/,-16.5%,?,2.8%,?,?
CCOC(=O)CCN1C(=O)[C@H]2[C@@H]3[C@H](O)C=CC(=O)[C@H]3CC[C@H]2C1=O,-7.4%,/,/,/,/,/
O=C(Oc1ccc(-c2cnc3ccccc3n2)cc1)c1cc([N+](=O)[O-])ccc1Cl,-13.7%,-11.9%,28.2µM*,5.9%,-4.5%,16.1%
CCOC(=O)c1c(NC(=O)C[n+]2ccc(Cc3ccccc3)cc2)sc(C)c1C,25.1µM*,-27.2%,44.7µM*,-11.3%,-24.3%,0.6%
CC(CCc1ccco1)NC(=O)Nc1cccc(F)c1 (centres undefined),11.1%,-28.2%,50.1µM*,-1.1%,-33.8%,1.5%
CCCOc1ccc(/C=N/Nc2ccccc2[N+](=O)[O-])c(OCCC)c1,-0.9%,2.51µM*,8.91µM*,?,14.1µM*,22.4µM*
CC(=O)NCCNc1nc(-c2cccc(C#N)c2)nc2ccccc12,17.7%,/,-4.5%[0.501 µM],/,/,/
O=C(CNc1ccccc1Cl)c1ccc(Br)cc1,?,2.7%,79.4µM*,1.0%,-9.7%,45.3%

# Screens: PubChem BioAssay, National Center for Advancing Translational Sciences (NCATS)
